Reference: PubChem BioAssay (NCATS)
Results filed as inconclusive are left out. A call without a number means that no potency is given here. Unmarked numbers belong to inactive results. Active and inactive are the calls of the source. The call rests on the fitted dose curve; in most records, active means well fitted curve in the direction sought with a large enough effect; inconclusive means small, poorly fitted or top-dose-only effect, or another doubt; inactive means no such curve, though single readings can be large; an effect the other way counts as inactive or inconclusive.

Experiment: P-glycoprotein substrates identified in KB-3-1 adenocarcinoma cell line, qHTS therapeutic library screen (AID 1346986); further: nearly all actives have a fitted effect of over 60% in size
Conditions: KB-3-1 parental cells viability, CellTiter-Glo, 72 h; series mostly up to 44.5 µM
Method in brief: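 Using luminescence to quantify ATP, parental and P-gp-overexpressing KB cells were compared after 72 h compound titration. KB-8-5-11 was also run with the P-gp inhibitor tariquidar.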

| Compound | Potency |
| --- | --- |
| CC(=O)OCC1(O)CCC2C(COC3OC(CO)C(O)C(O)C3OC(=O)/C=C/c3ccc(O)cc3)=COC(OC(=O)CC(C)C)C21 (stereo not drawn) | inactive |
| Cc1ccc(C(=O)Nc2noc3ccccc23)cc1 | inactive |
| CC(=O)OC1/C(C)=C/C(=O)C(OC(C)=O)C(C)(C)/C=C/C(C)C(=O)C2(OC(C)=O)CC(C)C(OC(=O)c3ccccc3)C12 (stereo not drawn) | inactive |
| O=C(Nc1c(-c2cccs2)nc2ccccn12)c1ccc(Cl)cc1 | inactive |

Experiment: P-glycoprotein substrates identified in KB-8-5-11 adenocarcinoma cell line, qHTS therapeutic library screen (AID 1346987); further: nearly all actives have a fitted effect of over 65% in size; further: potency means the concentration at half of the fitted maximal effect
Conditions: KB-8-5-11 (P-gp overexpressing) viability, CellTiter-Glo, 72 h; series mostly up to 44.5 µM
Method in brief: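 Human cervical adenocarcinoma KB-8-5-11 cells, selected in colchicine to over-express P-gp and assayed without it, were exposed for 72 h to titrated compounds. An ATP-based luminescent viability signal gave AC50.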

| Compound | Potency | outcome | activity change, negative = cytotoxicity |
| --- | --- | --- | --- |
| C=CC1C(OC2OC(CO)C(O)C(O)C2O)OC=C(C(=O)OC)C1CC1CC(=O)CC(CCc2ccc(O)cc2)O1 (stereo not drawn) | inactive |  |  |
| NCCCNc1ccc(Nc2nccc(Nc3cc(C4CC4)[nH]n3)n2)cc1 | 1.3 µM (active) |  |  |
| CC1(C)CC(NC(=O)C(=O)Nc2ccc(Br)cc2)CC(C)(C)N1 | inactive |  |  |
| CO[C@H]1C[C@@H]2CC[C@@H](C)[C@@](O)(O2)C(=O)C(=O)N2CCCC[C@H]2C(=O)O[C@H]([C@H](C)C[C@H]2CC[C@@H](OP(C)(C)=O)[C@H](OC)C2)CC(=O)[C@H](C)/C=C(\C)[C@@H](O)[C@@H](OC)C(=O)[C@H](C)C[C@H](C)/C=C/C=C/C=C/1C | inactive |  |  |
| CC1(C)CC[C@]2(C(=O)OC3OC(CO)C(O)C(O)C3O)CC[C@]3(C)C(=CCC4[C@@]5(C)CC[C@H](OC6OC(C(=O)O)C(O)C(OC7OC(CO)C(O)C(O)C7O)C6O)C(C)(C)C5CC[C@]43C)C2C1 (stereo partly drawn) |  | inactive [at 9.29 µM] |  |
| COc1c(/C=C/C(C)(C)O)ccc2c1C(=O)OCc1cc(C)cc(O)c1O2 | inactive |  |  |
| CC(C)(C)NCCCNC(=O)c1cccc(Br)c1 | inactive |  |  |
| Cc1ccccc1C#Cc1ccc(CCC(=O)O)cc1 | inactive |  |  |
| CC(=O)OCC1(O)CCC2C(COC3OC(CO)C(O)C(O)C3OC(=O)/C=C/c3ccc(O)cc3)=COC(OC(=O)CC(C)C)C21 (stereo not drawn) | inactive |  |  |
| CNC(=O)c1ccccc1Nc1nc(Nc2ccc3c(c2OC)CCCC(N2CCN(CCO)CC2)C3)ncc1Cl (stereo not drawn) | 8.2 µM (active) |  |  |
| Cc1ccc(NC(=O)Nc2cc(C(F)(F)F)ccc2F)cc1Nc1ccc2c(c1)NC(=O)/C2=C\c1ccc[nH]1 | 13 µM (active) |  |  |
| CCOc1cc(CC(=O)NC(CC(C)C)c2ccccc2N2CCCCC2)ccc1C(=O)O (stereo not drawn) | inactive |  |  |
| C/C=C/c1cc(OC)c2c(c1)[C@@H](C)[C@@H](c1ccc(O)c(OC)c1)O2 | inactive |  |  |
| CC1=CC(=O)CC2C1(O)CCC(C)C21CC(c2ccoc2)OC1=O (stereo not drawn) | inactive |  |  |
| COc1cc2nc(N3CCCC3)nc(NCCCCCN3CCCC3)c2cc1OC | inactive |  |  |
| CC(=O)C=C=C1C(C)(C)CC(O[C@@H]2O[C@H](CO)[C@@H](O)[C@H](O)[C@H]2O)CC1(C)O (stereo partly drawn) | inactive |  |  |
| COc1cc(O)c2c(c1)C1=CC(O)C(O)CC1(C)OC2=O (stereo not drawn) | inactive |  |  |
| CC1C(=O)CC2C3CCC(C(=O)O)C12CC3(C)CO (stereo not drawn) | inactive |  |  |
| COc1ccc(/C=C/C(=O)O[C@@H]2[C@@H](O)[C@@H](O)[C@H](O[C@@H]3C=C(CO)[C@H]4[C@H](O[C@@H]5O[C@H](CO)[C@@H](O)[C@H](O)[C@H]5O)OC=C[C@H]43)O[C@H]2C)cc1O | inactive |  |  |
| CCCCOC(=O)NC(=O)C1c2ccccc2Oc2ccccc21 | inactive |  |  |

| Compound | Potency | outcome | activity change, negative = cytotoxicity |
| --- | --- | --- | --- |
| Cc1ccccc1NC(=O)Nc1ccc(CC(=O)N(C)[C@@H](CC(C)C)C(=O)NCC[C@H](NC(=O)[C@@H]2CCCN2S(=O)(=O)c2cc(Cl)cc(Cl)c2)C(=O)O)cc1 | inactive |  |  |
| Cc1ccc(C(=O)Nc2noc3ccccc23)cc1 | inactive |  |  |
| C[C@@H]([C@@H](O)c1ccc(O)cc1)N1CCC(O)(c2ccccc2)CC1 | inactive |  |  |
| C/C=C(\C)C(=O)OCC1OC(OC2OC(COC(=O)/C(C)=C/C)C(OC3OC(CO)C(OC(=O)/C(C)=C/C)C(OC(=O)/C(C)=C/C)C3O)C(O)C2O)C(O)C(O)C1OC1OC(CO)C(OC(=O)/C(C)=C/C)C(OC(=O)/C(C)=C/C)C1O (stereo not drawn) |  |  | 8.2% [at 9.29 µM] |
| Nc1nc2c(c(=O)[nH]1)C[C@@H](CCc1ccc(C(=O)N[C@@H](CCC(=O)O)C(=O)O)cc1)CN2 | 0.058 µM (active) |  |  |
| COc1ccc(-c2cnc(-c3cccc4c3-c3ccccc3C4=O)o2)cc1 | 0.0893 µM (active) |  |  |
| CC(=O)OC1/C(C)=C/C(=O)C(OC(C)=O)C(C)(C)/C=C/C(C)C(=O)C2(OC(C)=O)CC(C)C(OC(=O)c3ccccc3)C12 (stereo not drawn) | inactive |  |  |
| O=C(Nc1c(-c2cccs2)nc2ccccn12)c1ccc(Cl)cc1 | inactive |  |  |
| CC(=O)OC1CC2(C)C3=CCC4(C)C5C(O)C(O)C(C(C)C)C5(C)CCC4(C)C3CCC2C(C)(C)C1OC1OC(CO)C(O)C(O)C1O (stereo not drawn) | inactive |  |  |
| CC(C)c1ccc2c(c1)C(=O)CC1[C@@](C)(C(=O)O)CCC[C@]21C (stereo partly drawn) | inactive |  |  |
| COc1ccc(CCC(=O)c2c(O)cc(O)cc2O[C@@H]2O[C@H](CO)[C@@H](O)[C@H](O)[C@H]2O)cc1 | inactive |  |  |
| CC1OC(OC2C(OC3C(O[C@H]4CC[C@@]5(C)C(CC[C@]6(C)C5C(=O)C=C5C7CC(C)(C)CC(O)[C@]7(C)CC[C@]56C)C4(C)C)OC(C(=O)O)C(O)C3O)OCC(O)C2O)C(O)C(O)C1O (stereo partly drawn) |  |  | 7.36% [at 9.29 µM] |
| CC(=O)OC1C[C@]2(C)C(O)CC(C)=C[C@H](OC(=O)c3ccc(O)cc3)C2[C@]1(O)C(C)C (stereo partly drawn) | inactive |  |  |
| O=C1OCC(c2ccccc2)=C1Cc1ccccc1 | inactive |  |  |
| Cc1cc(Nc2cc(N3CCN(C)CC3)nc(/C=C/c3ccccc3)n2)n[nH]1 | 7.31 µM (active) |  |  |
| COCCOc1cnc2ccn([C@H](C)c3nnc4c(F)cc(-c5cnn(C)c5)cn34)c(=O)c2c1 | inactive |  |  |
| Cc1[nH]c2ccccc2c1C1=C(NCCc2ccc(F)cc2)C(=O)N(C)C1=O | 16.4 µM (active) |  |  |
| C[C@@H]1CC[C@@]2(OC1)O[C@H]1C[C@H]3[C@@H]4CC=C5C[C@@H](O)CC[C@]5(C)[C@H]4CC[C@]3(C)[C@H]1[C@@H]2C | inactive |  |  |
| Cc1cc(-c2cc(O)ccc2Cl)cc2nnc(Nc3ccc(OCCN4CCCC4)cc3)nc12 | 4.61 µM (active) |  |  |
